Growth data for seven molecules are collected here from PubChem BioAssay (NCI).

Common to all, as to assay: NCI-60 one-dose screen, 48 h (100 = growth as untreated, 0 = no growth, -100 = all killed)
Holding throughout (conditions): 10 µM unless noted

Test [1] relates to NCI-H23 lung.
Test [2] has as its system NCI-H226 lung.
The subject of test [3] is NCI-H322M lung.
The test system of test [4] is HOP-62 NSCLC.
The subject of test [5] is NCI-H460 lung.
Test [6] deals with HOP-92 NSCLC.
Test [7] concerns NCI-H522 lung.
Test [8] deals with A549/ATCC NSCLC.
The test system of test [9] is 786-0 renal.
For test [10], the system named is COLO 205 colon.
Test [11] concerns DU-145 prostate.
In test [12] the test system is K-562 leukemia.
In test [13] the test system is MALME-3M melanoma.
The test system of test [14] is MDA-MB-231 breast.
Test [15] relates to RXF 393 renal.
The test system of test [16] is SF-268 CNS.
For test [17], the system named is SF-295 CNS.
Test [18] concerns SF-539 CNS.
The test system of test [19] is UACC-257 melanoma.
The test system of test [20] is M14 melanoma.

Structures are written as SMILES. Compounds without any hit were thinned out: in the full panel of roughly 83,000, 20% have a hit.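 Assay: single dose, 48 h. Readout: percent growth (0 = no net growth; negative = cell death). Active: <10.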 A number with no mark means an inactive call. The source made the active and inactive calls.

With `CN(C[C@@H]1COCCO1)S(=O)(=O)Nc1ccc2ccc3ncc(-c4cnn(C)c4)cc3c(=O)c2c1`, the growth in test [1] was 30.6%; in [2] it was 40.9%; in test [3], 26.3%; in test [4], 36.4%; in [5], 35%; in [6], 16.9%. Besides, the growth in [7] was 11.2%; in test [8], 48.1%; in test [9], 41.3%; in test [10] it was 49.3%; in test [11], 44%; in test [12] it was 39.5%. The growth in test [13] is 46%; in test [14], 49.5%; in [15], -2.79% (active); in [16], 35%; in test [17], 19.3%; in test [18], 0.172% (active). Moreover, the growth is 69.3% in test [19] and 35.3% in test [20].

Turning to `CO[C@H]1C[C@@H]2CC[C@@H](C)[C@@](O)(O2)C(=O)C(=O)N2CCCC[C@H]2C(=O)O[C@H]([C@H](C)C[C@@H]2CC[C@@H](OCCO)[C@H](OC)C2)CC(=O)[C@H](C)/C=C(\C)[C@@H](O)[C@H](OC)C(=O)[C@H](C)C[C@H](C)\C=C/C=C/C=C/1C`, the growth is 54.9% in test [1]; 48.7% in test [2]; 44.9% in test [3]; 41.2% in [4]; 43.2% in test [5]; 45.7% in test [6]. Further, the growth in test [7] was 48.7%; in test [8], 44.6%; in test [9] it was 52.6%; in test [10], 55.8%; in test [11], 50.8%; in [12] it was 42.9%. The growth in test [13] is 36.6%; in test [14], 63.1%; in test [15], 5.21% (active); in [16] it was 51.6%; in test [17] it was 26.3%; in [18] it was 41.8%. Besides, the results for the growth in [19] and in [20] were 61% and 62.2%, respectively.

Take `COc1ccc(-c2cnc(-c3ccc(Cl)cc3)[nH]2)cc1OC`: the growth is 99.2% in test [1]; 88.3% in [2]; 120% in [3]; 94.3% in test [4]; 100% in test [5]; 25.8% in test [6]. Besides, the growth was 105% in test [7]; 105% in test [8]; 100% in [9]; 98.7% in [10]; 78.7% in test [11]; 115% in test [12]. The growth was 155% in [13]; 78.6% in [14]; 91.6% in test [15]; 78% in test [16]; 111% in test [17]; 95.6% in test [18]. The figures for the growth in test [19] and in [20] were 119% and 115%, respectively.

For `COc1cc2ncnc(Nc3ccc(O)cc3)c2cc1OC`, the growth is 104% in test [1]; 95.2% in test [2]; 12.4% in [3]; 86.5% in [4]; 103% in [5]; 78% in [6]. In addition, the growth was 11% in test [7]; 45.8% in [8]; 83.4% in [9]; 115% in [10]; 61.3% in test [11]; 73% in test [12]. For the same molecule, the growth in test [13] is 102%; in [14], 88.8%; in test [15], 82.3%; in [16], 86.6%; in test [17], 98.8%; in [18], 73.4%. Moreover, the growth was 63.7% in [19] and 79.7% in test [20].

On to `C=CCN1C(=O)c2cccc3c(-c4ccc5c(c4)ncn5C4CCCCC4)ccc(c23)C1=O`, for which the growth was 50.5% in [1]; 44.8% in test [2]; 93.9% in test [3]; 67.1% in test [4]; 58.2% in [5]; 32.4% in [6]. Besides, the growth is 52% in test [7]; 58.3% in [8]; 58.8% in test [9]; 47% in [10]; 72.5% in [11]; 26.2% in test [12]. Besides, the growth was 56% in test [13]; 57.1% in [14]; 110% in test [15]; 72.4% in [16]; 44.5% in test [17]; 71.4% in test [18]. Moreover, the growth is 44.6% in test [19] and 50% in test [20].

In the case of `CC/C=C\C[C@H]1C/C=C2/C(=O)C=C[C@@H]2C/C=C\CCCC(=O)O1`, the growth in test [1] is -12.5% (active); in test [2] it was -54.8% (active); in test [3], 16.7%; in test [4], 44.2%; in [5] it was -33.7% (active); in [6] it was -36.6% (active). Further, the growth in test [7] is -45.1% (active); in [8] it was -25.2% (active); in test [9], -79.9% (active); in test [10], -13.1% (active); in [11] it was -10.9% (active); in test [12], 1.56% (active). Further, the growth in [13] was -15.3% (active); in [14], 1.26% (active); in test [15] it was -57.1% (active); in test [16] it was -0.852% (active); in [17], -19.8% (active); in test [18], 5.18% (active). Besides, the growth in test [19] is -12.7% (active); in [20], -17.4% (active).

Regarding `CC[C@@H]1C(=O)N(C)c2cnc(Nc3ccc(C(=O)NC4CCC(N5CCN(CC6CC6)CC5)CC4)cc3OC)nc2N1C(C)C` (stereo not given in full), the growth in test [1] was -1.19% (active); in test [2], 49.7%; in test [3], 23.3%; in test [4] it was -29.7% (active); in test [5], 1.14% (active); in test [6], 20.7%. In addition, the growth in test [7] was -52.8% (active); in test [8], -6.16% (active); in test [9] it was -80.2% (active); in test [10] it was -61.9% (active); in test [11] it was 14.6%; in test [12], -6.16% (active). Besides, the growth was -80.6% (active) in test [13]; 5.19% (active) in [14]; -30.4% (active) in test [15]; 11.2% in [16]; -36.2% (active) in test [17]; -85.7% (active) in [18]. The growth is -67.3% (active) in [19] and -57.7% (active) in test [20].
